From PubChem
In the library only some 4.7% were active in any assay of this set; here they are far more common.
D1 antag – Antagonist of Human D 1 Dopamine Receptor: qHTS; AID 504652, 2011; activity change, negative = inhibition, % at 10 µM; actives 3.2% (n = 360,000); HEK293 TREx D1 cells, calcium flux, dopamine EC80; active compounds read low; D(1A) dopamine receptor (Homo sapiens), P21728; in the data active = activity change below about -30%; note: % is set by controls: 0 for no effect and ±100 for the full control effect
Target sequence (P21728 whole entry, looked up): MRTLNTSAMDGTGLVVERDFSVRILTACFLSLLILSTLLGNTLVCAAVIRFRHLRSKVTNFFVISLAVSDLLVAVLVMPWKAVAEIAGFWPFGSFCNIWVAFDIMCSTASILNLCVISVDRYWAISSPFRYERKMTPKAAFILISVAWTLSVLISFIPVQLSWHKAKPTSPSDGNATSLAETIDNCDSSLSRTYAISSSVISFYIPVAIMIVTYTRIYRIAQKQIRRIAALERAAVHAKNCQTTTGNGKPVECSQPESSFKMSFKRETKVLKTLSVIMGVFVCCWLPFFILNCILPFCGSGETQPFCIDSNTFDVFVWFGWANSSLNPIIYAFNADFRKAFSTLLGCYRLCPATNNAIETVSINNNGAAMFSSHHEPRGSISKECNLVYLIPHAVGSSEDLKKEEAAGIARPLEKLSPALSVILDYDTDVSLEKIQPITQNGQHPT
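Allosteric or orthosteric antagonism assessed as attenuation of the calcium response to EC80 dopamine, added 180 s after compound, in induced HEK293 Trex D1 cells loaded with no-wash calcium dye.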
D1 PAM – Potentiators of Human D1 Dopamine Receptor: qHTS; HEK293 TREx D1 cells, calcium flux, dopamine EC20 potentiation; potentiation, % at 10 µM; actives 0.036% (n = 360,000); in the data active = potentiation above about 30%; note: 0% is about no effect
TRHR agonist – qHTS for Small Molecule Agonists and Allosteric Enhancers of Human TRH Receptor: Primary Screen for Agonists. activation, % at 2 µM. AID 493084, 2011. actives 0.18% (n = 360,000). TRHR cells, calcium flux fluo-8, FDSS agonist mode. Thyrotropin-releasing hormone receptor (Homo sapiens), P34981; note: 0% is about no effect
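Fluo-8-loaded TRHR cells; 10 s baseline, compound added, kinetic Ca2+ fluorescence read 1/s, agonist mode.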
TRHR enhancer – qHTS for Small Molecule Agonists and Allosteric Enhancers of Human TRH Receptor: Primary Screen for Enhancers; Thyrotropin-releasing hormone receptor (Homo sapiens), P34981; TRHR cells, fluo-8 calcium fluorescence, EC20 TRH enhancement; enhancement, % at 2 µM; actives 0.66% (n = 360,000); in the data active = enhancement above about 30%; note: 0% is about no effect
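Enhancer read-out: after compound pinning and an initial kinetic agonist-mode read, an EC20 of TRH (10 nM final) was injected and fluo-8 calcium signal (Ex 480/Em 530) followed at 1 s/cycle for 100 cycles in TRHR-expressing cells.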
D1 ag – Allosteric Agonists of the Human D1 Dopamine Receptor: qHTS; D(1A) dopamine receptor (Homo sapiens), P21728; HEK293 T-REx D1 cells, calcium flux, agonist mode; activation, % at 2 µM; actives 1% (n = 360,000); AID 504660, 2011; note: 0% is about no effect
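Inducible HEK293 T-REx D1 cells, force-coupled to calcium signalling, were plated at 4000 cells/well with tetracycline and held overnight at 30 C. After no-wash calcium dye loading, compound-evoked calcium rise over 180 s flagged agonists.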
* hit, by the source's call; nt = no result given; ! = repeats disagree. Cut-off read from the data, not from the text of the source, unless noted: active = activation above about 30%; inactive = the rest.

SMILES | D1 antag | D1 PAM | TRHR agonist | TRHR enhancer | D1 ag
Cc1cccc(N2CCN(Cc3nc(-c4ccccc4Cl)oc3C)CC2)n1 | -31.3* | -6.8 | 0.4 | -4.8 | 0.9
O=S(=O)(c1ccc(NC(=S)NCc2ccc(F)cc2)cc1)N1CCOCC1 | -48.9* | -12.1 | 3.5 | -4.4 | 30.3*
CCc1ccc2nc3sc(C(=O)O)cc3cc2c1 | 35.8 | 21.1 | -0.6 | 0.0 | 254.6*
CSc1cc(C)nc(N(C)C(C)=O)n1 | -4.1 | 2.9 | 0.1 | -6.0 | 2.3
COc1ccc(CN(C)C(=O)c2cccc(NS(=O)(=O)c3ccccc3)c2)c(OC)c1 | -6.5 | -2.2 | 0.9 | 7.4 | 3.5
CCOC(=O)c1ccc(NC(=S)N(CCCN2CCCC(C)C2)Cc2ccco2)cc1 (stereo not given) | -38.6* | -5.2 | 2.2 | -8.9 | 26.3
Cc1ccccc1C(=O)Nc1nnc2n1CCS2 | 1.1 | -0.8 | 0.4 | -1.1 | 1.0
CC(C)[C@H](NS(=O)(=O)c1cccc(C(F)(F)F)c1)C(=O)OCC(N)=O | 0.3 | 4.7 | 2.2 | 39.1* | 1.9
CCCCNC(=S)Nc1ccc(Cl)cc1 | -32.9* | 3.5 | 0.2 | -2.1 | 9.7
CCOc1ccc(CN2CCN(Cc3cnc(-c4ccccc4)s3)CC2CCO)cc1 (stereo not given) | -10.4 | -2.9 | -0.7 | 1.3 | 61.4*
Cc1cc(C)c2c(-n3cccc3)c(C(=O)NCCc3ccccc3)sc2n1 | -0.5 | -1.9 | -0.2 | -2.8 | 9.7
CC(Oc1ccc(Cl)cc1)C(=O)Nc1ccc(S(=O)(=O)N2CCOCC2)cc1 (stereo not given) | -17.3 | -0.1 | 4.4 | -1.0 | 46.5*
CC(C)(C)OC(=O)CC12CCCCC1NC(=O)O2 (stereo not given) | 2.5 | 4.4 | 0.1 | 7.4 | 1.8
NCCC(=O)N1c2ccccc2Sc2ccc(Cl)cc21 | 1.6 | -1.9 | 49.6* | -33.1 | 59.1*
CN(C)CCN(Cc1ccco1)C(=O)c1oc2ccccc2c1NC(=O)c1cccc(F)c1 | -16.1 | 3.6 | -1.1 | 6.5 | 66.2*
Fc1ccc(CNc2nc(-c3ccc(Cl)cc3)cc(C(F)(F)F)n2)cc1 | -2.3 | 1.6 | -0.4 | 10.5 | 26.1
O=C(c1ccc(S(=O)(=O)NCC2CCCO2)cc1)N1CCc2ccccc21 (stereo not given) | -51.1* | -5.6 | -0.5 | 0.4 | 12.8
CCOC(=O)c1noc2ncnc(Nc3ccc(C)c(F)c3)c12 | 13.9 | -6.1 | 0.1 | -10.8 | 2.6
COc1ccc(/C=C2/SC(=S)N(NS(=O)(=O)c3ccc(C)cc3)C2=O)cc1 | -47.4* | nt | -1.4 | 7.6 | 6.0
COc1ccc(S(=O)(=O)N2CCC(N3CCN(Cc4ccccc4)CC3)CC2)cc1 | -5.6 | -1.1 | 0.1 | 31.5* | -1.9
CC(=O)NC(=S)Nc1ccc(S(=O)(=O)N2CCOCC2)cc1 | -8.0 | -3.8 | 0.2 | 31.9* | 0.7
OC(CN1CCN(c2ccccn2)CC1)Cn1c2ccc(Cl)cc2c2cc(Cl)ccc21 (stereo not given) | 3.4 | -1.4 | 0.1 | 1.5 | 0.5
CCOc1ccc2oc(C(=O)OCC(=O)NC3CCCC3)c(C)c2c1 | 24.8 | -6.0 | -0.3 | 2.7 | 1.1
COCCNC(=O)CCc1c(C)nc2c(c(C)nn2-c2ccc(C)cc2)c1C | -3.7 | -0.7 | -0.4 | 0.8 | 3.4
CN(CCc1nc2ccc(Cl)cc2[nH]1)Cc1nc(CC2CC2)no1 | 3.0 | 4.8 | -3.5 | 34.9* | -0.2
SMILES | D1 antag | D1 PAM | TRHR agonist | TRHR enhancer | D1 ag
CC1CCN(C(=O)COc2cccc3c2CCN(C)C3=O)CC1 | -32.2* | -5.7 | 0.2 | -1.7 | -0.4
Cc1cccc(NC(=O)c2c(NC(=O)C(F)(F)F)sc3c2CCCCC3)c1 | -37.4* | -2.5 | 1.4 | 9.6 | 33.5*
C[C@@H]1CCC(=O)N(CC[C@H](Sc2ccccc2)c2ccccc2)CC1 | 6.1 | -7.0 | -0.6 | -3.6 | 2.0
COc1ccc2c(C(F)(F)F)cc(=O)oc2c1C | 4.6 | 15.1 | -0.4 | 3.7 | 1.6
CCOC(=O)N1CCC(NC(=O)c2cnn3c2NC(c2ccco2)CC3C(F)(F)F)CC1 (stereo not given) | -2.4 | -8.4 | -0.7 | 32.2* | 1.7
CCCCCc1cc(=O)oc2c(C(CCN3CCCC3)c3ccc(N(C)C)cc3)c(OC)cc(OC)c12 (stereo not given) | 12.0 | 1.4 | -0.1 | 3.3 | 1.8
COc1ccccc1NC(=O)COC(=O)c1ccc(N2CCCC2=O)cc1 | -31.0* | -0.2 | -0.3 | -0.2 | 3.6
O=C(/C=C/c1ccc(OC(F)F)cc1)Nc1cccc(S(=O)(=O)NC2=NCCCCC2)c1 | -3.7 | -11.3 | 1.0 | -5.5 | 9.4
Cc1ccc(-n2nc3c(=O)n(CC(=O)NCC(C)c4ccccc4)nc(C)c3c2C)cc1 (stereo not given) | -24.6 | -1.9 | -0.7 | -3.7 | -1.3
Cc1ccsc1CCNC(=O)C1CCC(=O)N(CCc2cccc(F)c2)C1 (stereo not given) | -37.2* | -3.0 | -0.4 | 2.4 | 3.4
CCOC(=O)N1CCc2c(sc3nc[nH]c(=O)c23)C1 | -30.8* | -1.6 | 0.5 | 1.8 | 2.4
CCc1nnc(NC(=O)Cc2ccc(S(=O)(=O)N3CCCCC3)cc2)s1 | -32.4* | nt | 0.3 | -3.8 | 13.6
COc1cc2c(cc1OC)-c1nnnn1C(C)(C)C2 | 4.1 | -0.1 | 0.3 | 10.5 | 2.9
COc1ccc(-c2noc(-c3ccc(N4CCC(C)CC4)c([N+](=O)[O-])c3)n2)cc1OC | -42.0* | -4.7 | 0.9 | -5.8 | 20.3
CCn1cc(C(=O)NCCc2ccc(Cl)cc2)c(=O)c2cc(S(=O)(=O)N3CCc4ccccc4C3)ccc21 | -8.5 | -0.5 | 1.2 | 2.9 | 5.1
O=C(N=c1ccn(-c2nc3ccccc3nc2NS(=O)(=O)c2ccc(Cl)cc2)cc1)c1ccccc1Cl | 1.6 | -2.5 | 13.2 | -10.5 | 88.7*
CC(=O)c1ccccc1OCCOCCOCCOc1ccccc1C(C)=O | 31.0 | 0.7 | 0.1 | -5.7 | 0.7
COc1ccc2c(c1)-c1nc(NC(=O)c3cc(Cl)ccc3OC)sc1CC2 | -2.2 | -3.5 | 0.1 | -0.2 | -2.1
CC1(C)C2CCC1(CS(=O)(=O)N1CCC(C(N)=O)CC1)C(=O)C2 (stereo not given) | 12.7 | -3.5 | 0.7 | 1.9 | 3.8
O=C(NCc1ccccc1)C1CCCN(S(=O)(=O)c2cccc3nonc23)C1 (stereo not given) | 6.7 | 0.3 | -0.6 | 4.0 | 2.0
Clc1ccc(CN(CC2CCCO2)C(c2cccs2)c2nnnn2C2CCCC2)cc1 (stereo not given) | -52.6* | -21.5 | -0.4 | 4.2 | 3.2
COc1cccc(OC)c1C(=O)NC(=S)Nc1cc(-c2nc3ccccc3[nH]2)ccc1Cl | -21.3 | -6.3 | 1.4 | -7.7 | 1.3
N#Cc1cc2c(=O)n3ccccc3nc2n(-c2nnc(SCc3ccc(F)cc3)s2)c1=O | -9.7 | -2.7 | 0.2 | -5.0 | 0.6
O=C(COC(=O)c1ccccc1C(=O)c1ccc(Cl)c([N+](=O)[O-])c1)NC1CC1 | -41.2* | -8.7 | -0.7 | -7.7 | -0.9
